In the library only some 4.4% were active in any assay of this set; here they are far more common.
p53ts 39C kill = kills p53ts cells at the nonpermissive temperature; H1299-p53A138V viability at 39C, ATP luminescence, 24 h; Potency, µM (doses to about 46.1 µM), hits mostly cytotoxic; hit rate 1.5% among 130,000; further: nearly all actives have a fitted effect of over 55% in size
12-hLO inh = blocks human 12-lipoxygenase activity | Potency, µM (top dose mostly 57.1 µM), usual class: inhibitors | hit rate 0.12% among 150,000 | purified 12-hLO, xylenol orange hydroperoxide absorbance | P18054; further: nearly all actives have a fitted effect of over 55% in size
Target sequence (P18054 whole entry, looked up): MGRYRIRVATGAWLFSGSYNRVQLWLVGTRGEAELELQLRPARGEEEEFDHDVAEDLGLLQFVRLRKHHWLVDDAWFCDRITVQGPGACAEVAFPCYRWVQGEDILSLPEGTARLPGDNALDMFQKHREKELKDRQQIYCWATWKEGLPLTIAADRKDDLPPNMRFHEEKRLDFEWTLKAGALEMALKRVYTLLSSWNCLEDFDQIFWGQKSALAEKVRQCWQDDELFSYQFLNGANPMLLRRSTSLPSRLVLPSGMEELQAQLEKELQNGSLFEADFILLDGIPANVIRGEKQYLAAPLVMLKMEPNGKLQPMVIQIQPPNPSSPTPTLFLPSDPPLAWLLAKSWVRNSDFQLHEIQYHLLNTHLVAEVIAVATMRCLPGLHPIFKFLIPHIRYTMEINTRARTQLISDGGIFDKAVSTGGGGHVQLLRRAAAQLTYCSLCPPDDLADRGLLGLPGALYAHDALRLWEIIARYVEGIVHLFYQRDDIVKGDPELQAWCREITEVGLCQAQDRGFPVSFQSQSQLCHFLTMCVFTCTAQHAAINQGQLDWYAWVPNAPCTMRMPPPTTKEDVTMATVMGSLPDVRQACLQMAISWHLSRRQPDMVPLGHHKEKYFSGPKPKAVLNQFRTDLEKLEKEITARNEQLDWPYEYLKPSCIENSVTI
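Purified human 12hLO (150 nM), preincubated 15 min with compound, then 40 uM arachidonic acid for 30 min, room temperature, Hepes pH 7.0 with 0.01% Triton X-100. Hydroperoxide detected by ferrous iron/xylenol orange; 573/405 nm absorbance ratio gives reaction progress.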
p53ts 32C tox = cytotoxicity in p53ts cells at permissive temperature; H1299-p53A138V at 32C, ATP luminescence viability, 24 h; Potency, µM (titrated, usually from 46.1 µM), usual class: cytotoxic; hit rate 0.93% among 130,000; further: nearly all actives have a fitted effect of over 55% in size
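Viability by ATPlite luminescence after 24 h compound treatment (up to 46 uM) at the permissive 32C. Cells are H1299 carrying p53 A138V. Scale runs from DMSO basal to 100 uM tamoxifen as full kill; AC50 from Hill fits.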
HPGD inh = blocks human HPGD enzyme activity. Potency, µM, hits mostly inhibitors. purified HPGD, NADH fluorescence kinetic, PGE2 substrate. hit rate 4.3% among 150,000. P15428. AID 894; active means well fitted inhibition curve with a large enough effect, not every such curve was filed as active; inconclusive means small, poorly fitted or top-dose-only effect, or another doubt; inactive means no such curve, though single readings can be large or run the other way
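20 nM HPGD preincubated 15 min at room temperature with compound in 50 mM Tris-HCl pH 8, 0.01% Tween 20. Started with 1 mM NAD+ and 30 uM prostaglandin E2; NADH fluorescence (360/450 nm) read 5 times over 30-s intervals, last minus first.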
Numbers stand for hits; i = inactive; ? = inconclusive; nt = no result shown; [ ] = dose if it differs, or a comment. Unless noted, the call rests on the fitted dose curve; in most records, active means well fitted curve in the direction sought with a large enough effect; inconclusive means small, poorly fitted or top-dose-only effect, or another doubt; inactive means no such curve, though single readings can be large; an effect the other way counts as inactive or inconclusive.

SMILES	p53ts 39C kill	12-hLO inh	p53ts 32C tox	HPGD inh
COc1ccc(Cc2nnc(N/N=C/c3ccc(O)cc3)[nH]c2=O)cc1OC	2.8µM	i	nt	i
COc1ccccc1NC(=O)C1=C(C)Nc2nc(-c3ccco3)nn2C1c1cccc(C)c1 (stereo not drawn)	i	nt	i	nt
S=C(NCc1ccccc1)Nc1cccc(Cl)c1	nt	i	nt	14µM
CC(=O)c1ccc(N2CCN(C(=O)c3cc(S(=O)(=O)N4CCCCCC4)cn3C)CC2)cc1	i	nt	?	nt
COC(=O)C(Cc1c[nH]c2ccccc12)NC(=O)c1cc(-c2ccc(OC)c(OC)c2)oc1C (stereo not drawn)	nt	i	nt	31.6µM
COc1cccc(OCc2ccc(C(=O)NCC3CCCO3)cc2)c1 (stereo not drawn)	nt	i	nt	10µM
CCc1ccc(C2=NN(CCC(=O)NCCc3ccc(Cl)cc3)C(=O)CC2)cc1	?	nt	i	nt
COCCNc1nc(C)nc2c1nc(-c1ccccc1)n2CCN(C)C	i	i	i	?
COC(=O)[C@@H](NC(=O)N1CCc2nc(-c3ccc(OC)cc3C)c3c(c2C1)CO[C@@H](c1ccccc1)C3)C(C)C	nt	i[11.4 µM]	nt	i
Clc1ccc(Nc2ncnc3c2cnn3-c2ccccc2)cc1	?	i	?	i
N#Cc1c(-c2ccco2)nc(SCc2ccc(F)cc2)[nH]c1=O	i	i	i	10µM
COC(=O)C1C2C=CC(C3CC23)C1C(=O)OCC(=O)c1ccc(OC)cc1 (stereo not drawn)	nt	i	nt	28µM
CS(=O)(=O)c1ccc(Sc2nc3ccccc3s2)c([N+](=O)[O-])c1	22µM	i	nt	i
CCn1cc(C(=O)Nc2ccc(C(C)C)cc2)c2cc(OC)c(OC)cc2c1=O	i	nt	i	nt
CCn1nc(CC(=O)Nc2nnc(CC(=O)N3CCCCC3)s2)c2ccccc2c1=O	i	i	i	22µM
COc1ccccc1-c1cc(C(F)(F)F)nc(S(C)(=O)=O)n1	nt	i	nt	25µM
CCc1ccccc1N(C)C(=O)CCc1nc(-c2ccc(C)cc2)no1	i	i	i	14µM
Cc1nc2c(sc3nc4c(cc32)COC(C)(C)C4)c(=O)n1CC(=O)NCc1ccco1	i	i	i	?
COc1cc(NC(=O)c2ccc3oc(=O)c(S(=O)(=O)c4ccccc4)cc3c2)cc(OC)c1	?	nt	16µM	nt
O=C(CSc1nnc(SCc2ccccc2)s1)N/N=C/C=C\c1ccco1	nt	i	nt	15.8µM
COc1cc2c(cc1OC)C(COc1ccccc1OC)N(C(=O)c1ccccc1OC)CC2 (stereo not drawn)	i	nt	i	nt
Cc1ccccc1NC(=S)NCCc1ccccc1	nt	?	nt	25µM
O=C1CS(=O)(=O)C2(C(=O)Nc3ccccc32)N1c1cccc(Cl)c1 (stereo not drawn)	i	nt	i	nt
c1ccc(-n2nnc3c(N4CCOCC4)ncnc32)cc1	12.6µM	i	12.6µM	28.2µM
Cc1noc(NC(=O)Nc2ccccc2F)c1C#N	i[9.22 µM]	i[11.4 µM]	i[9.22 µM]	i
SMILES	p53ts 39C kill	12-hLO inh	p53ts 32C tox	HPGD inh
C=CCC(Nc1ccc(OC)cc1)C(=O)OCC (stereo not drawn)	nt	nt	nt	i
CCOC(=O)C1=C(O)/C(=C\c2cccc(OC)c2)N=C1C	nt	i	nt	i
COc1ccc2c(c1)C(=O)[C@@H](OC(=O)NCCOc1ccccc1)[C@H](c1ccc(OC)c(Br)c1)O2	nt	nt	nt	i
O=C(CCSCCC(=O)NCc1ccco1)NCc1ccco1	i	i	i	16µM
CCN(CC)C(=O)c1sc(NC(=O)c2ccoc2C)c(C(=O)OC)c1C	i	i	i	14µM
O=C(O)c1ccc(N/N=C/c2ccc(OC(=O)c3ccccc3Cl)cc2)cc1	nt	i	nt	25µM
COc1ccc(NCc2nnc(SCC(=O)c3ccc(OC)cc3)o2)cc1	nt	i	nt	i
Cc1cc(C)cc(OC(=O)c2cc(-c3ccc4c(c3)OCCO4)on2)c1	13µM	nt	?	nt
Cc1ccc(Cn2c(SCC(=O)NCc3ccc(Cl)cc3)nc3ccsc3c2=O)cc1	?	nt	i	nt
COc1ccc(S(=O)(=O)N2CCN(c3ccccc3F)CC2)cc1-c1noc(C)n1	13µM	nt	?	nt
CC1(C)CC(=O)C(=Cc2cn(CCC#N)nc2-c2ccc(F)cc2)C(=O)C1	nt	i	nt	20µM
COc1ccc(C)cc1NC(=O)CSc1nnc(-c2ccc(Br)cc2)o1	i	i	i	i
CN(Cc1ccccc1)S(=O)(=O)c1cccs1	nt	i	nt	i
CC1CCN(C(=O)c2ccc(-n3cnnn3)cc2)CC1	i	i	i	17.8µM
CCc1ccc(NC(=O)C2CCC(CNS(=O)(=O)c3cccs3)CC2)cc1 (stereo not drawn)	i	nt	i	nt
Cc1ccc(CNC(=O)Cc2c(C)c3c(cc(C)c4c(C)coc43)oc2=O)cc1	i	nt	i	nt
COc1ccccc1/C=C/C=N/n1c(COc2ccccc2)n[nH]c1=S	nt	i	nt	?
Cc1nnc(N2CCOCC2)c2nn(-c3ccccc3)c(C)c12	nt	i	nt	i
Cc1cc(C)c2nc3s/c(=C/c4ccccc4)c(=O)n3c2c1	nt	i	nt	5µM
O=C(CSc1nnc(-c2ccc(Cl)cc2)o1)c1ccc([N+](=O)[O-])cc1	i	nt	i	nt
CCN1CCN(Cc2c(O)ccc3c2O/C(=C\C=C\c2ccccc2)C3=O)CC1	nt	i	nt	?
COc1ccc(CCN2C(=O)c3cccc4cccc(c34)C2=O)cc1OC	nt	i	nt	i
Cc1cccc(CNc2ccnc(-c3ccoc3)n2)c1	i	i	i	?
COc1ccc2c(c1)sc1ncc(C(=O)NCc3cccc(C)c3)c(=O)n12	i	nt	i	nt
O=C(/C=C/c1ccco1)NC(=S)Nc1cccc([N+](=O)[O-])c1	nt	i	nt	18µM
SMILES	p53ts 39C kill	12-hLO inh	p53ts 32C tox	HPGD inh
CCCN(CCC)CCCNC(=O)c1cc2c(-c3ccc(Cl)cc3)nn(C)c2s1	13µM	nt	i	nt
COc1ccc(NC(=O)CSc2nc(O)cc(=O)n2-c2ccccc2OC)cc1	i	7.08µM	i	i
Nc1cc(Cl)ccc1Oc1ccccc1	i	i	i	i
COc1ccc(-c2nc(SCC(=O)Nc3ccc4c(c3)OCCO4)c(-c3ccccc3)[nH]2)cc1	i	nt	i	nt
COCCNC(=O)CN1C(=O)COc2ccc(S(=O)(=O)N3CCOCC3)cc21	i	nt	i	nt
Cc1cc(C)cc(NC(=O)Cn2cc3c(n2)CCCCC3)c1	nt	i	nt	20µM
COc1cccc(C2=NOC(C(=O)N3CCc4ccccc4C3)C2)c1 (stereo not drawn)	?	i	i	i
O=C(/C=C/c1ccc2c(c1)OCCCO2)c1ccccc1O	nt	i	nt	i
CC(C)Nc1ncnc2c1cnn2-c1ccc(Cl)cc1	15.8µM	i	12.6µM	?
Cc1cc(NC(=O)CSc2n[nH]c(-c3cccs3)n2)no1	nt	i	nt	14.1µM
COc1ccc(C(=O)Oc2cc3c4c(c2)C(C)=CC(C)(C)N4C(=O)C3=O)cc1OC	i	i	i	32µM
Cc1ccc(NC2c3ncccc3C(=O)N2c2ccccc2C)cc1C (stereo not drawn)	i	i	i	16µM
Cc1nc2ccn(Cc3cccnc3)c(=O)c2cc1C(=O)N1CCN(c2ccc(F)cc2)CC1	i	nt	i	nt
COCCNC(=O)c1ccc(NC(C)=O)cc1	nt	i	nt	20µM
COc1ccc(CCNC(=O)Cn2c(=O)nc(-c3ccccc3)c3ccccc32)cc1OC	i	nt	i	nt
O=C(NC1CCCCC1)c1ccc(N2CCCC2=O)cc1	i	i	i	8.9µM
COC(=O)c1cc2oc3ccccc3c2n1CC(=O)Nc1ccc(C)cc1Cl	?	nt	i	nt
O=C(c1cc2ccccc2o1)c1nc2c(n1O)CCCCC2	?	i	?	14.1µM
